Potency and outcome data for 31 compounds are collected here from PubChem BioAssay (NCATS).

Where “and” joins values, the source holds several entries; their conditions need not be identical. Equal entries are not always repeated. Records with an inconclusive call do not appear. Calls of active or inactive are those of the source. Calls follow the shape of the dose curve; as a rule, active = well fitted curve in the direction sought with a large enough effect; inconclusive = small, poorly fitted or top-dose-only effect, or another doubt; inactive = no such curve, though single readings can be large; an effect the other way counts as inactive or inconclusive.

Test [1] addresses ATP-dependent 6-phosphofructokinase (Trypanosoma brucei brucei) (UniProt O15648). The test is described as follows: qHTS Validation Assay to Find Inhibitors of T. brucei phosphofructokinase (AID 485368). Also: potency is read from the fitted curve at half-maximal effect. The essentials:
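Luminescent ADP detection measures PFK turnover of fructose-6-phosphate (0.5 mM) with ATP (0.1 mM) at pH 8.0. Reaction runs 45 min at room temperature with 1.25 nM enzyme; inhibitors tested as titrations up to 57 uM.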
On the technique in general: In qHTS, concentration-response curves come from the screen itself.

Test [2] addresses Thioredoxin reductase 1, cytoplasmic (Rattus norvegicus) (UniProt O89049). The experiment in a line: qHTS Assay for Substrates of Mammalian Selenoprotein Thioredoxin Reductase 1 (TrxR1) (AID 488772).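 Also: series mostly up to about 57 µM; a drop in NADPH fluorescence below the no-compound background marks a TrxR1 substrate.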 The method in brief:
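In this dual-purpose format, potential substrates are identified from the first fluorescence read after selenite addition, not from the 8-minute delta. Rat enzyme is preincubated with NADPH and then with compound at ~22 deg C.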

Test [3] has as its target Flap endonuclease 1 (Homo sapiens) (UniProt P39748). The experiment in a line: qHTS Validation Assay for the Inhibitors of Human Flap endonuclease 1 (FEN1) (AID 488816). The method in brief:
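Enzyme reagent 10 nM; cpds pinned; 15 min RT preinc.; substrate 50 nM final; reads t=0 and 15 min; no-enzyme buffer wells as neg. control; normalized data, 4-parameter Hill fit.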

Test [4] deals with Chromobox protein homolog 1 (Homo sapiens) (UniProt P83916). The experiment in a line: qHTS Validation Assay for Inhibitors of HP1-beta Chromodomain Interactions with Methylated Histone Tails (AID 488953). Also: nearly all actives have a fitted effect of over 50% in size. Also: potency is read from the fitted curve at half-maximal effect. The method in brief: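 Disruption of preformed HP1-beta:H3K9me3 peptide complexes (both 50 nM, PBS pH 7.4 with 0.01% Tween-20) is measured by AlphaScreen after 30 min compound exposure at room temperature, using streptavidin donor and nickel chelate acceptor beads at 10 ug/mL final.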

In test [5] the target is Methanococcus maripaludis chaperonin (MmCpn) (UniProt Q6LX38). The experiment in a line: High-Throughput Screening for Modulators of Cytosolic Chaperonin Activity: MmCpn Primary Screen (AID 488978).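 Also: 50 nM MmCpn enzyme hydrolysing 30 µM ATP at 37 °C.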 The essentials:
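Measures ATPase turnover of the M. maripaludis chaperonin (50 nM final) against 30 uM ATP over 10 min at 37C, with compound added 5 min beforehand at room temperature. ADP is quantified by HTRF immunodetection.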

The target of test [6] is M-phase phosphoprotein 8 (Homo sapiens) (UniProt Q99549). The test is described as follows: qHTS Validation Assay for Inhibitors for MPP8 Chromodomain Interactions with Methylated Histone Tails (AID 488949). Also: nearly all actives have a fitted effect of over 55% in size. Also: potency is read from the fitted curve at half-maximal effect. The method in brief:
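Disruption of the preformed MPP8–trimethyl-H3K9 peptide complex (both 50 nM, 30 min, RT) is measured after 30 min compound exposure, using AlphaScreen proximity beads; aurintricarboxylic acid titration serves as plate control.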

Test [7] deals with Thioredoxin reductase 1, cytoplasmic (Rattus norvegicus) (UniProt O89049). The test is described as follows: qHTS Assay for Inhibitors of Mammalian Selenoprotein Thioredoxin Reductase 1 (TrxR1) (AID 488773).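 Also: drop in NADPH fluorescence over an 8 min run after selenite addition; series mostly up to about 57 µM; nearly all actives have a fitted effect of over 40% in size.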 The settings on record: Potency: inhibition. The essentials: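 Inhibition is scored from the loss of NADPH fluorescence between first and last reads of an 8-min kinetic run. Selenite (400 uM) was the substrate, added after 15 min compound preincubation at room temperature.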

Test [8] deals with Transient receptor potential cation channel subfamily V member 1 (Homo sapiens) (UniProt Q8NER1). The test is described as follows: HTS Assay for Compounds that Act as Enhancers of the Vanilloid Receptor 1 (AID 488979). The method in brief: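 TRPV1 cells loaded with Fluo-8 calcium dye; compound added and Ca2+ signal (ex 480/em 520 nm) followed 3 min, then capsaicin at EC20 added and read 2 more min to detect enhancement.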

Test [9] is described as follows: Quantitative high throughput screen for delayed death inhibitors of the malarial parasite plastid, 96 hour incubation (AID 488745).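 Also: luciferase-expressing P. falciparum in erythrocytes at 2% hematocrit and 0.1% parasitemia; series mostly up to about 29 µM; nearly all actives have a fitted effect of over 70% in size.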 The essentials: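 Readout is firefly luciferase luminescence from an integrated reporter in P. falciparum; lower signal marks inhibited growth. Cultures at 2% hematocrit and 0.1% parasitemia were treated with compound across two generations (96 h, 37 C, 5% CO2).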

Test [10] in a line: Quantitative high throughput screen for delayed death inhibitors of the malarial parasite plastid, 48 hour incubation (AID 488752). Also: nearly all actives have a fitted effect of over 65% in size. The essentials: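 First, compound was pinned into RPMI 1640 medium containing 0.5% Albumax. Next, reporter-parasite-infected erythrocytes were added to 2% hematocrit and 0.1% parasitemia. After 48 h at 37 C under 5% CO2, luciferase detection reagent was added and luminescence read.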

Methanococcus maripaludis chaperonin (MmCpn), sequence (Q6LX38 1-543): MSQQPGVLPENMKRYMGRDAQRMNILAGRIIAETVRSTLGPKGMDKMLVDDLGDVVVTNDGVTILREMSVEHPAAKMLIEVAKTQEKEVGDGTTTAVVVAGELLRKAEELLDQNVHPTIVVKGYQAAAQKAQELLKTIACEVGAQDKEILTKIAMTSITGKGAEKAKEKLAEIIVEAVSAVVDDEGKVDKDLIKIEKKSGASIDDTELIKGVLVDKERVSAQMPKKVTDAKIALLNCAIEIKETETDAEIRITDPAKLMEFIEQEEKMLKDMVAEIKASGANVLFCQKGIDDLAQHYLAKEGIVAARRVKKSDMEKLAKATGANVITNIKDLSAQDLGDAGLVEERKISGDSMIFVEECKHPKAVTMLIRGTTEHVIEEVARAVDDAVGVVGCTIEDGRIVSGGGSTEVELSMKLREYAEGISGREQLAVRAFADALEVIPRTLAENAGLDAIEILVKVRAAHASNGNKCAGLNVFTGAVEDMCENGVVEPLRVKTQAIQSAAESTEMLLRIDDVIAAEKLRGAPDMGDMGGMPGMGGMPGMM
Transient receptor potential cation channel subfamily V member 1 (Homo sapiens), sequence (Q8NER1 whole entry, looked up): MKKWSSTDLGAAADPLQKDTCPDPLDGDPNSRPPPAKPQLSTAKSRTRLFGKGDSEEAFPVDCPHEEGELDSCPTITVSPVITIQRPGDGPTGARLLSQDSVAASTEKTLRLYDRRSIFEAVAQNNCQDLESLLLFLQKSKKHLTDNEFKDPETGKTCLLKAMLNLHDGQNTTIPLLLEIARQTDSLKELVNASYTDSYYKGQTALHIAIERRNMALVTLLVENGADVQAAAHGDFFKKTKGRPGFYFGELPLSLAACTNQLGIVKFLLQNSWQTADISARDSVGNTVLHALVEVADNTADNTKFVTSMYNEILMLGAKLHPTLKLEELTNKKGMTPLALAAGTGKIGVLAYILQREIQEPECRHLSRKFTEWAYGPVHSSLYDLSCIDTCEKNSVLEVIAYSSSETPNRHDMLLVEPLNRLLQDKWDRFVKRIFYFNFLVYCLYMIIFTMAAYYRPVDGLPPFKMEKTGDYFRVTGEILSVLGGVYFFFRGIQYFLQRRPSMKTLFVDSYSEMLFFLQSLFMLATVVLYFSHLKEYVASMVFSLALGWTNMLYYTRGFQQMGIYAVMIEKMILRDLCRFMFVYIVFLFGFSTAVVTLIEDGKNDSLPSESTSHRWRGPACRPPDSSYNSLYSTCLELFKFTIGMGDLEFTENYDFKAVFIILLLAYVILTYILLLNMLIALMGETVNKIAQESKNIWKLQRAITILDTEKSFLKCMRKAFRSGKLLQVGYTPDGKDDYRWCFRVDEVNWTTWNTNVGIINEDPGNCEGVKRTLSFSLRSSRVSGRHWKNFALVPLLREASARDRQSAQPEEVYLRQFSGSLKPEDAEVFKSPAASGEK
Thioredoxin reductase 1, cytoplasmic (Rattus norvegicus), sequence (O89049 whole entry, looked up): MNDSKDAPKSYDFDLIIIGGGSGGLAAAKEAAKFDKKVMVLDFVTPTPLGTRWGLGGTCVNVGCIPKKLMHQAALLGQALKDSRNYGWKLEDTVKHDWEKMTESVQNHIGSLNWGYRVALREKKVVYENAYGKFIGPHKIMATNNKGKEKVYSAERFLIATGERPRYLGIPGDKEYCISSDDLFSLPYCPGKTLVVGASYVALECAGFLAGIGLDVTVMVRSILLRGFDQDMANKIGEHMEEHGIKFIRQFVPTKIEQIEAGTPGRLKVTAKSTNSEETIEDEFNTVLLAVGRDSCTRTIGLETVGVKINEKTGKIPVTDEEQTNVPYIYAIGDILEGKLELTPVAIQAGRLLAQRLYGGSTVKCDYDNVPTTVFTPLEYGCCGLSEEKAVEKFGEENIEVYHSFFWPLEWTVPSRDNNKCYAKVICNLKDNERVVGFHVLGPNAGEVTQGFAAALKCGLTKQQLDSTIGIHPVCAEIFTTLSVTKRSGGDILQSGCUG
M-phase phosphoprotein 8 (Homo sapiens), sequence (Q99549 whole entry, looked up): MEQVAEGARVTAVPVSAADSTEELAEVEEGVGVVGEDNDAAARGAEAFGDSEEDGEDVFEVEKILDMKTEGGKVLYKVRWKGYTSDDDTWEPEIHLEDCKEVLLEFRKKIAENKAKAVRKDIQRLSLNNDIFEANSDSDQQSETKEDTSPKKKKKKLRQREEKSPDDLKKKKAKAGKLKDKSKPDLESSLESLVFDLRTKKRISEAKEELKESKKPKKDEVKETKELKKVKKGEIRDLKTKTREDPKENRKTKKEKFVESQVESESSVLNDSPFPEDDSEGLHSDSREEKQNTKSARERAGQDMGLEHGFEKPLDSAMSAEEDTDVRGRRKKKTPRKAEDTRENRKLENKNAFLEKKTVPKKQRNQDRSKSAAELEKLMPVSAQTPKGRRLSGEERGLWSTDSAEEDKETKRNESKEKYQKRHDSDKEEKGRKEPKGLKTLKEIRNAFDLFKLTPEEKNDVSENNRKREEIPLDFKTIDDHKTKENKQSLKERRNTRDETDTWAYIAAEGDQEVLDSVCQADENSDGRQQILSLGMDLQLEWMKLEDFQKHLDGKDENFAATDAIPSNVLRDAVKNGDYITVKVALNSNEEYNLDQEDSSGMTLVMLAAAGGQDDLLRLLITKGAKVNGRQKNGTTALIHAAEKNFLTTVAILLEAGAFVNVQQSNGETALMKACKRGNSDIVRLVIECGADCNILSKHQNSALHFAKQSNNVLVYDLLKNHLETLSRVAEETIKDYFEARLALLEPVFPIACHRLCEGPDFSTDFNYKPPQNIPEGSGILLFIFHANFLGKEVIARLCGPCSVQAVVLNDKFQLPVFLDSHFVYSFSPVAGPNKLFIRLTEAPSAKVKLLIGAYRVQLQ
Flap endonuclease 1 (Homo sapiens), sequence (P39748 whole entry, looked up): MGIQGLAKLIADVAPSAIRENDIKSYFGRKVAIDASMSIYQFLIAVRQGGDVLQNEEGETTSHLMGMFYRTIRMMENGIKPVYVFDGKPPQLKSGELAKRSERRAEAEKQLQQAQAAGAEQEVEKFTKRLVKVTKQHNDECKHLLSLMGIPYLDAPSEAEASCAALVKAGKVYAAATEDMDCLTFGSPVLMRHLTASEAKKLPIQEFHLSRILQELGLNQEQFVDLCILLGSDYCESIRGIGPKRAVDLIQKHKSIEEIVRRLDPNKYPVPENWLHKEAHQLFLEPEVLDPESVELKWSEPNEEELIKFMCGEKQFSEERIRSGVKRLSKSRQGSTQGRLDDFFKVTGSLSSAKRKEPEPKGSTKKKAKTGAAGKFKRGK
Chromobox protein homolog 1 (Homo sapiens), sequence (P83916 whole entry, looked up): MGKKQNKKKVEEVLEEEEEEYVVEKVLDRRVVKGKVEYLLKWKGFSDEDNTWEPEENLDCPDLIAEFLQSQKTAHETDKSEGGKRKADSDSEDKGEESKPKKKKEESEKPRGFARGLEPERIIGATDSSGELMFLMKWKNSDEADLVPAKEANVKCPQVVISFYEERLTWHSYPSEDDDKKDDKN
ATP-dependent 6-phosphofructokinase (Trypanosoma brucei brucei), sequence (O15648 whole entry, looked up): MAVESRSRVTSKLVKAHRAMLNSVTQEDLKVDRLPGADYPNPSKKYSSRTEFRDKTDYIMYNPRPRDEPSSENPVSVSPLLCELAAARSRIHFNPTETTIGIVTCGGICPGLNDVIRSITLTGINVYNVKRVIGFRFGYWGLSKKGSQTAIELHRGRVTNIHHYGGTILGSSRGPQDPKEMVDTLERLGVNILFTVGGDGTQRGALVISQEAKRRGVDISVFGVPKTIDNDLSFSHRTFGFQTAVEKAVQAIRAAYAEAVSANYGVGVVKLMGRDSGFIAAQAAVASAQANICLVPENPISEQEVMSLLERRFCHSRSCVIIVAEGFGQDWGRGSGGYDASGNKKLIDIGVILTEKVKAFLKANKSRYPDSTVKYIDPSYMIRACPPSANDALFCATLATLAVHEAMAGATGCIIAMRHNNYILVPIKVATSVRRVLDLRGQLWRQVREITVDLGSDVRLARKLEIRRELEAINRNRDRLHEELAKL

With `Fc1ccc(CN(C2=NCCN2)c2c(Cl)cccc2Cl)cc1`, the Potency entry in test [1], in test [3] and in test [4] was “inactive” throughout. Also, the outcome in test [2] and in test [5] was inactive.
With `CC(C)NC[C@H](O)COc1cccc2ccccc12`, the Potency result in test [1], in test [6] and in [4] was “inactive” in each case. Further, the call in [2] and in test [5] was inactive.
For the compound `O=c1cc(-c2ccccc2F)[nH]c2cc3c(cc12)OCO3`, the Potency entry in [1], in [7], in [3] and in [6] was “inactive” in each case. The compound was classed as inactive in test [2] and in test [5].
`COc1cc([C@@H]2c3cc4c(cc3[C@H](O)C3COC(=O)[C@@H]32)OCO4)cc(OC)c1OC` (some centres undefined): the Potency result in test [1], in test [7], in test [3], in [6] and in [4] was “inactive” throughout. Also, the outcome in [2], in [5] and in [8] was inactive.
On to `CCCCCCCCCC[Si](C)(C)CCC(=O)NC(Cc1ccc(C)cc1)c1ccccc1` (centres undefined), for which the Potency result in test [9], in test [10], in test [7], in test [3], in [6] and in test [4] was “inactive” throughout. Moreover, the outcome in [2], in test [5] and in test [8] was inactive.
Regarding `CC#CCOC(=O)c1c(C)nc2sc3c(c2c1N)CCC(O)C3` (centres undefined), the Potency entry in test [1], in [7], in [3], in [6] and in test [4] was “inactive” in each case. The call in [2], in test [5] and in test [8] was inactive.
As for `CC(=O)O[C@H]1Cc2ccccc2N(C(N)=O)c2ccccc21`, the Potency entry in test [1], in test [7], in [3] and in test [6] was “inactive” in each case. Moreover, the compound was classed as inactive in [5].
In the case of `c1ccc2c(c1)CCC[C@H]2Nc1nc2ccccc2[nH]1`, the Potency entry in [1], in test [7], in test [3] and in test [6] was “inactive” throughout. For the same compound, the compound was called inactive in [5].
With `Brc1c(Br)c(Br)c2[nH]cnc2c1Br`, the Potency entry in [1], in [7], in [3], in test [6] and in [4] was “inactive” each time. For the same compound, the result in test [2] and in test [5] was inactive.
Regarding `COC(=O)C1=C(C)NC(C)=C([N+](=O)[O-])C1c1ccccc1C(F)(F)F` (centres undefined), the Potency result in [1], in [7], in [3] and in test [6] was “inactive” throughout. For the same compound, the result in [2], in test [5] and in test [8] was inactive.
As for `Nc1ncnc2c1nc(Sc1ccc(Cl)cc1)n2[C@H]1OC2COP(=O)(O)O[C@@H]2C1O` (some centres undefined), the Potency entry in test [1], in [7], in [3], in test [6] and in test [4] was “inactive” throughout. In addition, the result in test [2] and in test [5] was inactive.
Take `c1ccc(CN2CCC3(CCCc4ccccc43)CC2)cc1`: the Potency entry in test [1], in [7], in test [3], in [6] and in test [4] was “inactive” throughout. Also, the result in [2], in test [5] and in test [8] was inactive.
`CCCn1c(=O)c(C)cn2nc(N)nc12`: the Potency entry in test [1], in test [3], in [6] and in test [4] was “inactive” each time. The compound was classed as inactive in test [2] and in test [5].
Consider `CC(C)(C)c1ccc(/C=C/C(=O)Nc2ccc3c(c2)OCCO3)cc1`, for which the Potency result in test [1], in test [7], in test [3] and in test [6] was “inactive” throughout. Moreover, the compound was called inactive in test [2] and in test [5].
For `CC(=O)SC1CC2=CC(=O)CC[C@]2(C)C2CC[C@@]3(C)C(CC[C@@]34CCC(=O)O4)C12` (some centres undefined), the Potency result in [1], in test [7], in test [3], in test [6] and in test [4] was “inactive” in each case. The call in [2] and in test [5] was inactive.
As for `Cc1nc2n(c(=O)c1CCN1CCC(c3noc4cc(F)ccc34)CC1)CCCC2O` (centres undefined), the Potency result in test [1], in [7] and in test [4] was “inactive” each time. The result in test [2] and in test [5] was inactive.
In the case of `CCCCCC[C@@H]([C@@H](C)O)n1cnc2c(N)ncnc21`, the Potency result in [1], in test [7] and in test [6] was “inactive” each time. For the same compound, the outcome in [2], in test [5] and in [8] was inactive.
On to `O=c1[nH]c(=S)[nH]c(-c2ccccc2)c1Cc1c(O)ccc2ccccc12`, for which the Potency result in test [1], in test [7], in [3] and in test [6] was “inactive” each time. The compound was called inactive in [2] and in test [5]. The Potency in test [4] was 44.7 µM (active).
Turning to `NOCC(=O)O`, the Potency result in test [1], in test [7], in test [3], in [6] and in test [4] was “inactive” each time. Moreover, the compound was called inactive in [2], in test [5] and in test [8].
Turning to `O=C(O)Cc1c[nH]c2ccc(O)cc12`, the Potency result in [1], in test [3], in test [6] and in [4] was “inactive” throughout. Moreover, the compound was classed as inactive in test [2], in test [5] and in test [8].
As to `O=C(O)c1cc(=O)cc(C(=O)O)[nH]1`, the Potency entry in test [9], in [10], in test [7], in test [3], in [6] and in test [4] was “inactive” throughout. The call in test [2], in [5] and in test [8] was inactive.
With `N[C@@H](Cc1ccc(F)cc1)C(=O)O`, the Potency result in test [1], in test [7], in test [6] and in [4] was “inactive” throughout. Besides, the call in [2], in test [5] and in test [8] was inactive.
Take `CC1=C(/C=C/C(C)=C/C=C/C(C)=C\C(=O)O)C(C)(C)CCC1`: the Potency entry in [1], in test [3], in test [6] and in test [4] was “inactive” in each case. Besides, the compound was classed as inactive in test [2], in test [5] and in test [8].
Regarding `O=C(O)CCC/C=C\C[C@@H]1[C@@H](/C=C/[C@H](O)C2Cc3ccccc3C2)[C@@H](F)C[C@@H]1O`, the Potency result in test [1], in test [7], in test [3] and in test [6] was “inactive” each time. Also, the outcome in test [2] and in test [5] was inactive.
On to `N#C/C(=C\c1ccc(O)c(O)c1)C(=O)NCCc1ccccc1`, for which the Potency in [1] was 15.1 µM (active); in test [6] it was 11.2 µM (active) and 18.9 µM (active); in test [4], 10 µM (active). The result in test [2], in test [5] and in test [8] was inactive. Besides, in test [3], the Potency entry is “inactive”.
Take `c1ccc(C(NCc2cccnc2)(c2ccccc2)c2ccccc2)cc1`: the Potency result in [1], in test [7], in test [3], in test [6] and in test [4] was “inactive” in each case. Further, the compound was classed as inactive in [2] and in [5].
Turning to `C=CCN1CCc2cc(O)c(O)cc2C(c2ccccc2)C1` (centres undefined), the Potency result in test [1], in test [7] and in test [3] was “inactive” in each case. The call in test [5] and in test [8] was inactive.
With `OC[C@H]1O[C@@H](n2cnc3cncnc32)[C@H](O)[C@@H]1O`, the Potency entry in [1], in [7], in [3], in [6] and in test [4] was “inactive” throughout. Further, the result in test [2], in test [5] and in [8] was inactive.
In the case of `COc1ccc(-c2cc3ncc(C)n3c(Nc3ncccc3C(N)=O)n2)cc1OC`, the Potency entry in [1], in [3], in [6] and in [4] was “inactive” in each case. The call in [2] and in test [5] was inactive.
Regarding `N=C(N)SCCN`, the Potency entry in [9], in [10], in test [7], in test [3], in test [6] and in test [4] was “inactive” in each case. In addition, the call in test [2], in [5] and in test [8] was inactive.
`NC[C@@H]1O[C@H](c2ccccc2)Cc2c1ccc(O)c2O`: the Potency result in [1], in test [7], in [6] and in [4] was “inactive” throughout. The call in test [2] and in test [5] was inactive.
